The structures appear in SMILES notation.

One assay in a line: Primary imaging screen for DUSP6 inhibitors that restore phospho-Erk in transfected HeLa cells, chemical complementation (AID 609). The note with it: HeLa MKP-3 transfected, phospho-Erk imaging KS statistic; measured here: nuclear c-Myc green intensity z-score; at 10 µM; cells stimulated with TPA for 15 min.
The compound `N#CC1=C(N)OC2=C(C(=O)CCC2)C1CCc1ccccc1` (stereo not drawn) registered a z-score of -0.525.

In the case of `CC(=N\O)/C(CN(C)C)=N/O`, the z-score is -0.0101.

Turning to `CCOC(=O)C1/C(=N\O)CC(C)(O)C(C(=O)OCC)C1c1ccc(N(C)C)cc1` (stereo not drawn), the z-score was determined as 1.47.

Regarding `CCOc1cc(C2Nc3ccccc3C(=O)N2c2ccccc2OC)ccc1O` (stereo not drawn), the z-score was -1.2.

With `CCOC(=O)C1=C(N)c2ccccc2CC1C(C)C` (stereo not drawn), the z-score was -1.31.

In turn, `CCOc1ccc2nc(SCC(=O)Nc3ncccn3)[nH]c2c1` displayed a z-score of -0.409.

Consider `O=C(CCN1C(=O)c2ccccc2C1=O)OCN1C(=O)c2ccccc2C1=O`, for which the z-score is -1.53.

The compound `CCOC(=O)Cc1nnc(Nc2cccc(O)c2)c2ccccc12` had a z-score of 0.184.

The compound `Cc1cc(/C=N\O)c(C)n1-c1ccncc1` had a z-score of 0.337.

`Cc1ccc(NC(=O)CSC2=C(C#N)C(c3ccc4c(c3)OCO4)CC(=O)N2)cc1C` (stereo not drawn): the z-score was 0.339.

For the compound `CC1(C2(O)CC(c3ccccc3)ON2)CCCCC1` (stereo not drawn), the z-score was -1.27.

As for `COc1ccc(Cn2c(N)c(C#N)c3nc4ccccc4nc32)cc1OC`, the z-score is -0.363.

With `Cc1nnc(SCC(=O)N2CCC(C(N)=O)CC2)s1`, the z-score was -0.207.

Take `C=CCn1c(SCC(=O)c2ccccc2)nnc1-c1ccc2c(c1)OCO2`: the z-score worked out at 0.0826.

In turn, `CC(C)(C)c1ccc(O)c(N)c1` gave a z-score of -1.2.

`CC(=O)Nc1ccc(-c2cc3ccccc3o2)cc1` displayed a z-score of 2.18.

For `COC(=O)c1ccccc1NC(=O)CSc1nnc(-c2ccncc2)o1`, the z-score was -0.668.

Regarding `Cc1c(C=NCCOCc2ccccc2)cnn1C`, the z-score came out at 0.191.

As for `CCS(=O)(=O)CCn1c([N+](=O)[O-])cnc1C`, the z-score came to 2.39.

In the case of `Cc1ccc(-n2c(N)c(C(N)=O)sc2=S)cc1`, the z-score was -1.13.

On to `CCN(CC)CCOC(=O)C1(c2ccc(OC)c(OC)c2)CCCC1`, for which the z-score was -0.514.

In the case of `CCN(CC)C(=O)c1sc2nc(-c3cccs3)cc(-c3cccs3)c2c1N`, the z-score was -1.58.

`COc1ccc(/C(O)=C2/C(=O)C(=O)N(CCN(C)C)C2c2ccccn2)cc1OC` (stereo not drawn) displayed a z-score of -0.268.

Regarding `CC1(C(=O)CSc2nc3ccccc3s2)CCC(=O)O1` (stereo not drawn), the z-score is -1.1.

Turning to `O=C(O)CC1Sc2nc3ccccc3n2C1=O` (stereo not drawn), the z-score is -0.637.

`CC(=O)Nc1ccc(Oc2ccc3nc(C)[nH]c3c2)cc1` displayed a z-score of -0.885.

The compound `CC(C)c1nc(NCC2CCCO2)c(C#N)c2c1COC(C)(C)C2` (stereo not drawn) showed a z-score of -0.66.

Compound `N#Cc1nc(COc2ccc(Br)cc2)oc1N1CCCC1` came in with a z-score of 1.26.

On to `CCCC1Cc2c(sc3ncnc(N)c23)CO1` (stereo not drawn), for which the z-score was -0.569.

In turn, `Cc1nc(Sc2cccn2C)c(C(F)(F)F)c(=O)[nH]1` showed a z-score of 0.557.

`COC(=O)c1cc(Br)c(=O)n(-c2nccs2)c1` returned a z-score of 0.813.

`Cc1ccc(SCc2[nH]nc3c2C(c2ccc(C)o2)C(C#N)=C(N)O3)cc1` (stereo not drawn) came in with a z-score of 1.82.

In turn, `COc1cccc(C2C(C(=O)c3cc4ccccc4o3)=C(O)C(=O)N2CCN(C)C)c1OC` (stereo not drawn) had a z-score of -1.47.

Take `Cc1cc(C)n(CC2CC(=O)N(c3ccc(Cl)c(Cl)c3)C2=O)n1` (stereo not drawn): the z-score was -0.507.

On to `CN1CCN(c2nc3c(c(=O)n(C)c(=O)n3C)n2Cc2cccc3ccccc23)CC1`, for which the z-score is -0.191.

The compound `CC(C)C(=O)N1CCN(c2nc(-c3ccccc3)c3c(c2C#N)CCCC3)CC1` returned a z-score of 0.332.

For `CCSc1nc(O)c(C2OC(=O)c3c2ccc(OC)c3OC)c(=O)n1-c1ccccc1` (stereo not drawn), the z-score was found to be 0.786.

The compound `COc1cccc(NC(=O)CC2SC(=Nc3ccccc3)NC2=O)c1` (stereo not drawn) displayed a z-score of -0.394.

`Cc1nnc(NCc2n[nH]c(=O)c3ccccc23)c2ccccc12`: the z-score came to 1.26.

Staying with this assay, now noted: HeLa MKP-3 transfected, phospho-Erk imaging KS statistic; measured here: nuclear pErk red intensity z-score; at 10 µM; stronger effect = higher value; cells stimulated with TPA for 15 min.
`N#CC1=C(N)OC2=C(C(=O)CCC2)C1CCc1ccccc1` (stereo not drawn) registered a z-score of -0.374.

Take `CC(=N\O)/C(CN(C)C)=N/O`: the z-score was -0.876.

The compound `CCOC(=O)C1/C(=N\O)CC(C)(O)C(C(=O)OCC)C1c1ccc(N(C)C)cc1` (stereo not drawn) came in with a z-score of 0.208.

Compound `CCOc1cc(C2Nc3ccccc3C(=O)N2c2ccccc2OC)ccc1O` (stereo not drawn) had a z-score of -0.417.

In turn, `CCOC(=O)C1=C(N)c2ccccc2CC1C(C)C` (stereo not drawn) had a z-score of -0.876.

Consider `CCOc1ccc2nc(SCC(=O)Nc3ncccn3)[nH]c2c1`, for which the z-score amounted to 1.4.

`O=C(CCN1C(=O)c2ccccc2C1=O)OCN1C(=O)c2ccccc2C1=O` yielded a z-score of -0.92.

Regarding `CCOC(=O)Cc1nnc(Nc2cccc(O)c2)c2ccccc12`, the z-score was determined as 0.582.

`Cc1cc(/C=N\O)c(C)n1-c1ccncc1` displayed a z-score of 0.578.

In turn, `Cc1ccc(NC(=O)CSC2=C(C#N)C(c3ccc4c(c3)OCO4)CC(=O)N2)cc1C` (stereo not drawn) returned a z-score of -0.3.

On to `CC1(C2(O)CC(c3ccccc3)ON2)CCCCC1` (stereo not drawn), for which the z-score was determined as 0.343.

`COc1ccc(Cn2c(N)c(C#N)c3nc4ccccc4nc32)cc1OC`: the z-score is -0.944.

The compound `Cc1nnc(SCC(=O)N2CCC(C(N)=O)CC2)s1` had a z-score of -0.854.

Regarding `C=CCn1c(SCC(=O)c2ccccc2)nnc1-c1ccc2c(c1)OCO2`, the z-score was 1.39.

In turn, `CC(C)(C)c1ccc(O)c(N)c1` registered a z-score of 0.0324.

In the case of `CC(=O)Nc1ccc(-c2cc3ccccc3o2)cc1`, the z-score was found to be 0.0674.

As for `COC(=O)c1ccccc1NC(=O)CSc1nnc(-c2ccncc2)o1`, the z-score was -1.26.

As for `Cc1c(C=NCCOCc2ccccc2)cnn1C`, the z-score came to 0.325.

On to `CCS(=O)(=O)CCn1c([N+](=O)[O-])cnc1C`, for which the z-score was determined as 0.14.

In turn, `Cc1ccc(-n2c(N)c(C(N)=O)sc2=S)cc1` came in with a z-score of 1.48.

For the compound `CCN(CC)CCOC(=O)C1(c2ccc(OC)c(OC)c2)CCCC1`, the z-score was -0.16.

For the compound `CCN(CC)C(=O)c1sc2nc(-c3cccs3)cc(-c3cccs3)c2c1N`, the z-score was -0.775.

`COc1ccc(/C(O)=C2/C(=O)C(=O)N(CCN(C)C)C2c2ccccn2)cc1OC` (stereo not drawn) showed a z-score of -0.24.

With `CC1(C(=O)CSc2nc3ccccc3s2)CCC(=O)O1` (stereo not drawn), the z-score is -0.368.

Take `O=C(O)CC1Sc2nc3ccccc3n2C1=O` (stereo not drawn): the z-score was -0.43.

With `CC(=O)Nc1ccc(Oc2ccc3nc(C)[nH]c3c2)cc1`, the z-score is -1.67.

The compound `CC(C)c1nc(NCC2CCCO2)c(C#N)c2c1COC(C)(C)C2` (stereo not drawn) had a z-score of -0.111.

`N#Cc1nc(COc2ccc(Br)cc2)oc1N1CCCC1` registered a z-score of 1.21.

With `CCCC1Cc2c(sc3ncnc(N)c23)CO1` (stereo not drawn), the z-score amounted to 0.241.

The compound `Cc1nc(Sc2cccn2C)c(C(F)(F)F)c(=O)[nH]1` gave a z-score of 2.32.

`COC(=O)c1cc(Br)c(=O)n(-c2nccs2)c1` gave a z-score of -2.4.

`Cc1ccc(SCc2[nH]nc3c2C(c2ccc(C)o2)C(C#N)=C(N)O3)cc1` (stereo not drawn): the z-score was found to be 1.99.

`COc1cccc(C2C(C(=O)c3cc4ccccc4o3)=C(O)C(=O)N2CCN(C)C)c1OC` (stereo not drawn) had a z-score of -1.27.

Compound `Cc1cc(C)n(CC2CC(=O)N(c3ccc(Cl)c(Cl)c3)C2=O)n1` (stereo not drawn) registered a z-score of 0.03.

The compound `CN1CCN(c2nc3c(c(=O)n(C)c(=O)n3C)n2Cc2cccc3ccccc23)CC1` had a z-score of 0.82.

`CC(C)C(=O)N1CCN(c2nc(-c3ccccc3)c3c(c2C#N)CCCC3)CC1` yielded a z-score of -0.342.

For the compound `CCSc1nc(O)c(C2OC(=O)c3c2ccc(OC)c3OC)c(=O)n1-c1ccccc1` (stereo not drawn), the z-score is -0.555.

Consider `COc1cccc(NC(=O)CC2SC(=Nc3ccccc3)NC2=O)c1` (stereo not drawn), for which the z-score came to 0.335.

Turning to `Cc1nnc(NCc2n[nH]c(=O)c3ccccc23)c2ccccc12`, the z-score is 1.58.
